According to PubChem BioAssay AID743279 (National Center for Advancing Translational Sciences (NCATS), 2014):
About 17,000 (4.7%) of roughly 360,000 compounds were called active. About 5% were inconclusive and are not listed. Cut-off read from the data, not from the text of the source: active = activity change below about -50%; inconclusive = mostly about -30% to -49%; inactive = weaker than that. Shown is part of a subset that was picked to be rich in actives.

Assay: qHTS for Inhibitors of Inflammasome Signaling: IL-1-beta AlphaLISA Primary Screen
Settings: THP-1 LPS/ATP IL-1B secretion, 16 h; at 57.5 µM, stronger effect = lower value
Procedure, shortened: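 Secreted IL-1B measured by AlphaLISA bead assay after 16 h compound exposure of THP-1 cells; compounds (final up to 57.5 uM) added 1 h before LPS (250 ng/mL) and ATP (1.25 mM) stimulation; lower signal means less secretion.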
% is set by controls: 0 for no effect and ±100 for the full control effect.

Activity change, inactive:
COc1cccc(/C=N/Nc2ccc(S(=O)(=O)Nc3ccccc3C(=O)O)cc2[N+](=O)[O-])c1O -5.79%
CSCCC(NC(=O)COc1ccccc1)C(=O)OCCOc1ccc(F)cc1 (stereo not given) 5.31%
CNc1cncc(-c2ccc(NS(C)(=O)=O)cc2)n1 6.32%
COc1ccc(NC(=O)C(=O)NCC(=O)Nc2cccc(C(F)(F)F)c2)cc1 10.7%
O=C(c1ccc(CSc2ccccc2)cc1)N1CCCCCC1 -19.7%
Cc1c(NS(=O)(=O)c2ccc(NC3CCCC3)c([N+](=O)[O-])c2)c(=O)n(-c2ccccc2)n1C -9.94%
CSc1ccccc1NC(=O)CN(C)CC(=O)Nc1ccc(Cl)cc1[N+](=O)[O-] -0.613%
CCCNC(=O)C1(C)CCN1C(=O)Cc1ccc(-c2ccccc2)cc1 (stereo not given) -1.04%
Cc1noc(C)c1COC(=O)c1cc2ccccc2cc1O -1.49%
CN(C(=O)c1cccc(NC(=O)Cc2ccc(NC(=O)C3CCN(C(=O)C4CCCCC4)CC3)cc2)c1)C1CCC1 -1.34%
CCCc1cc(-c2nc(-c3ccc(C)cc3)cs2)ccn1 19.6%
O=C(Nc1ccc(F)cc1)N1CCN(c2ccc(F)cc2)CC1 2.96%
C=CCN1C=C(C(=O)c2ccccc2)C(=O)CC1 14%
CCOC(=O)C1=C(C)N=c2s/c(=C\C(=O)OC)c(=O)n2C1c1ccc(OC)cc1 (stereo not given) 10.3%
CCC(CC)COC(=O)C1=C(C)NC(=O)NC1c1ccc([N+](=O)[O-])cc1 (stereo not given) -2.87%
Cc1ccc(CN2CCC(n3nccc3NC(=O)CCCc3ccccc3)CC2)o1 0%
CCc1nnc(NC(=O)C2CCN(C(=O)c3ccccc3C)CC2)s1 -4.49%
Cc1cc(C(=O)COc2ccccc2Cl)c(C)n1C1CC1 0%
CCC(C(=O)NC1CCCC1)N(C(=O)c1snc(C(N)=O)c1N)c1ccc2c(c1)OCCO2 (stereo not given) -12.2%
NS(=O)(=O)c1ccc(CCNS(=O)(=O)c2cccc3cccnc23)cc1 7.82%
O=C(CCNS(=O)(=O)c1ccccc1)NCCCc1ccccc1 14.3%
CC(C)c1ccc(C=NNc2ccc([N+](=O)[O-])cn2)cc1 20.1%
COc1ccc(CNC2CCCCC2)cc1 -4.21%
COc1ccc(Cl)cc1N(CC(=O)N/N=C/c1ccc(OCC(N)=O)cc1)S(C)(=O)=O 34.5%
CC1(C2CC2)NC(=O)N(CC(=O)N2CCN(c3ccccc3F)CC2)C1=O (stereo not given) -14.2%
O=C1c2ccccc2C(c2nc3ccccc3[nH]2)N1c1ccccc1 (stereo not given) 81%
C[C@H]1CN([C@@H](C)CO)C(=O)CCCn2cc(nn2)CO[C@@H]1CN(C)S(=O)(=O)c1ccc(-n2cccn2)cc1 -21.5%
CC(C)(C)C(=O)NNC(=O)c1ccc(Oc2cc(Cl)cc(Cl)c2)o1 6.58%
C[C@@H]1Cn2cnc(C(=O)Nc3ccc(CNC(=O)OC(C)(C)C)cc3)c2C(=O)N1 -13.5%
Cc1ccc(-n2ncc3c(=O)n(-c4ccc(C)c(C)c4)c(-c4ccco4)nc32)cc1 -18.4%
O=C(Nc1cccc(F)c1)N1C2CCC1CC(O)(c1cccnc1)C2 (stereo not given) 31.6%
COc1ccc(C(=O)CN2C(=O)NC3(CCc4ccccc43)C2=O)c(OC)c1 (stereo not given) -22.2%
COc1ccc(C(=O)N2CCCCC2c2cc(C(=O)Nc3ccc(F)c(Cl)c3)no2)cc1 (stereo not given) -4.59%
COc1cc(/C=C2/C(=O)NN(c3cccc(Cl)c3)C2=O)cc(Br)c1O -15.3%
CSc1ccc(CCNC(=O)CS(=O)(=O)Cc2nc(-c3ccccc3F)oc2C)cc1 9.85%
CC1CCN(c2ccc3c(c2)S(=O)(=O)c2cc(C(=O)O)ccc2C3=O)CC1 22%
Cc1ccccc1S(=O)(=O)NC(=O)C1(C)CCN1C(=O)C1(c2ccc(Cl)cc2)CC1 (stereo not given) 22.8%
O=C(CCCN1C(=O)C(c2ccccc2)Oc2cccnc21)Nc1ccccc1Br (stereo not given) -9.67%
Cc1[nH]c2ccccc2c1/C=N/NC(=O)CNC(=O)c1ccc2c(c1)OCO2 0%
O=C(Nc1ccncc1)c1ccc([N+](=O)[O-])cc1Cl -15%
COCOc1cccc(CN2CCC(C)(Oc3ccc(SC)cc3)C2)c1 (stereo not given) -9.11%
COc1cccc(/C=C2\SC(=S)N(CCCC(=O)N3CCOCC3)C2=O)c1 -22.2%
COc1cc(C)c(CN2CCN(C(=O)CCC(=O)c3ccc(C)s3)CC2)cc1OC -4.16%
Cc1cc(C)cc(NC(=O)C(c2ccccc2)N2CCN(CC(=O)N3CCCC3)CC2)c1 (stereo not given) 15.8%
CCOc1cc(C=NNC(=O)CCCC(=O)NN=Cc2ccc(O)c(OCC)c2)ccc1O 0%
Nc1ncnc2c1ncn2[C@@H]1O[C@H](C(=O)N2CCSC2)[C@@H](O)[C@H]1O 3.32%
Cc1ccnc(NC(=O)Cn2ccc([N+](=O)[O-])n2)c1 15.1%
Clc1ccc(CN2CCN(/N=C/c3cccnc3)CC2)cc1 11.9%

Activity change, active:
CCOC(=O)/C(=C\c1ccc([N+](=O)[O-])cc1)C(=O)c1cc(C(C)=O)c(Nc2ccccc2)s1 -116%
COc1ccc(-c2nnc(SC(=O)N3c4ccccc4Sc4ccccc43)o2)cc1 -101%
CCCCCOC(=O)c1ccc(N2C(=O)C3C4C=CC(C4)C3C2=O)cc1 (stereo not given) -71.4%
O=C1/C(=C\c2cccnc2)CN(Cc2ccccc2)C/C1=C\c1cccnc1 -107%
O=C(CN1CCCCCC1)N1c2ccccc2Sc2ccc(C(F)(F)F)cc21 -60%
OCC1(Cc2ccccc2C(F)(F)F)CCN(Cc2cccc3cnccc23)CC1 -72.4%
N#C/C(=C/c1ccc(-c2ccccc2[N+](=O)[O-])o1)C(=O)NCCN1CCCCC1 -54.1%
NS(=O)(=O)c1ccc(NC(=S)Nc2ccc(Br)c(Cl)c2)cc1 -89%
CC1=CC(C)(C)Nc2ccc(OC(=O)C(Cc3ccccc3)N3C(=O)C4CCCCC4C3=O)cc21 (stereo not given) -94.7%
CC(C)(C)OC(=O)NNc1c2ccccc2nc2ccccc12 -75.9%
COc1ccc(C(=O)C(C)OC(=O)c2cccc(S(=O)(=O)Nc3c(C)n(C)n(-c4ccccc4)c3=O)c2)cc1 (stereo not given) -73.2%
Cc1ccc(S(=O)(=O)N2CCN(C(=O)Cc3sc(C)nc3-c3ccc(F)cc3)CC2)c(C)c1 -50.5%
